High-throughput results: PubChem, National Center for Advancing Translational Sciences (NCATS)
DT40 TDP1 no CPT = qHTS for Inhibitors of human tyrosyl-DNA phosphodiesterase 1 (TDP1): qHTS in cells in absence of CPT | Potency, µM (titrated, usually from 46.2 µM), for the others: at the highest dose activity change, negative = growth inhibition, hits mostly inhibitors | 420,000 compounds, 15% hits | AID 686978, 2013 | DT40 Tdp1-/- hTDP1 cells, no CPT, ATP luminescence, 48 h; further: nearly all actives have a fitted effect of over 55% in size
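A cellular qHTS used chicken DT40 cells lacking endogenous Tdp1 but carrying stably transfected human TDP1. Compounds were applied without camptothecin, and cell growth kinetics were judged by ATP-dependent luminescence after ≥48 hr.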
KB-3-1 tox = kills parental KB-3-1 adenocarcinoma cells; KB-3-1 viability, CellTiter-Glo ATP luminescence, 72 h; Potency, µM (top dose mostly 46.1 µM), hits mostly cytotoxic; 400,000 compounds, 1.4% hits; AID 1347075; further: nearly all actives have a fitted effect of over 60% in size
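72 h, 37 °C compound treatment of KB-3-1 parental cells; CellTiter-Glo added, 10 min, luminescence read. Data corrected against DMSO-only plates and normalized before curve fitting.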
TDP1 cell CPT = growth inhibition of DT40 Tdp1-/-;hTDP1 cells with camptothecin (screen for TDP1 inhibitors); chicken DT40 Tdp1-/-;hTDP1 cells + 20 nM CPT, ATP luminescence, 48 h; Potency, µM (series often up to 46.2 µM), inactives show top-dose activity change, negative = growth inhibition, actives largely listed as inhibitors; 420,000 compounds, 12% hits; further: nearly all actives have a fitted effect of over 55% in size
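Cell growth measured by CellTiter-Glo luminescence after a minimum 48 h, 37 C compound exposure with 20 nM CPT in Tdp1-knockout DT40 cells stably expressing hTDP1, seeded 400/well; qHTS titration format.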
HT1080NT lethal = kills 2HG-producing HT-1080-NT fibrosarcoma cells; HT-1080-NT fibrosarcoma viability, CellTiter-Glo ATP luminescence, 48 h; AID 686970; 360,000 compounds, 1.6% hits; Potency, µM (top dose mostly 46.1 µM), for the others: top-dose activity, negative = less viability, usual class: cytotoxic;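 further: NT is the 2HG producing partner of a matched IDH1 knockdown line; 0% = DMSO-treated cells and -100% = media-only wells without cells; nearly all actives have a fitted effect of over 55% in size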
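750 cells/well, RPMI + 5% FBS; 2 h settle, compound pin-transfer, 48 h at 37 degrees C. CellTiter-Glo 10 min RT, luminescence. Normalized to DMSO and media-only wells.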
KB-V1 MDR tox = KB-V1 MDR subline cytotoxicity; KB-V1 MDR cells viability, CellTiter-Glo, 72 h; Potency, µM (titrated, usually from 46.1 µM), hits mostly cytotoxic; 400,000 compounds, 3.4% hits; AID 1347076; further: nearly all actives have a fitted effect of over 60% in size
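Following 72 h at 37 degrees C with compound, KB-V1 cell viability was read by CellTiter-Glo luminescence, medium being phenol-red-free DMEM plus 10% FBS; concentration-response parameters came from normalized, curve-fitted qHTS data.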
HT1080 IDH1KD tx = HT-1080 IDH1 knockdown cell toxicity (counter line) | HT-1080 IDH1 knockdown viability, ATP luminescence, 48 h | Potency, µM (titrated, usually from 46.1 µM), for inactives: at the highest dose activity, negative = toxicity, usual class: cytotoxic | 360,000 compounds, 2% hits | AID 686971;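 further: 0% = DMSO wells and -100% = cell-free medium wells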
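HT-1080-IDH1KD cells (IDH1 knocked down), 750/well in RPMI with 5% FBS, treated with compound 48 h at 37 degrees C. Viability by CellTiter-Glo luminescence, normalised to DMSO and no-cell wells; concentration-response curves classed.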
* hit, by the source's call; i = inactive; ? = inconclusive; / = not tested or not shown; [ ] = remark or other dose. Only some compounds are listed: those with a hit (about 19% of all), similar ones and a draw of the others. The call rests on the fitted dose curve; in most records, active means well fitted curve in the direction sought with a large enough effect; inconclusive means small, poorly fitted or top-dose-only effect, or another doubt; inactive means no such curve, though single readings can be large; an effect the other way counts as inactive or inconclusive. Unless noted, on the % scale 0 is the no-effect control and ±100 the full control effect; potency means the concentration at half of the fitted maximal effect.

SMILES	DT40 TDP1 no CPT	KB-3-1 tox	TDP1 cell CPT	HT1080NT lethal	KB-V1 MDR tox	HT1080 IDH1KD tx
COc1ccc(N2CCN(Cc3nc4c(c(=O)n(C)c(=O)n4C)n3Cc3ccccc3C)CC2)cc1	16.4µM*	i	18.4µM*	-9.1%	i	2.6%
COC(C(=O)Nc1ccnn1C1CCN(Cc2nccs2)CC1)c1ccccc1 (stereo unspecified)	-11.0%	i	-5.7%	-4.8%	i	-7.1%
COc1ccc(S(=O)(=O)N2CCCCCC2)cc1NC(=O)CN(C)Cc1ccc2c(c1)OCO2	20.6µM*	i	?	-17.2%	i	?
Cn1c(=O)c2c(nc(NCCCO)n2Cc2cccc(C(F)(F)F)c2)n(C)c1=O	14.6µM*	i	18.4µM*	1.7%	i	-0.2%
O=C(C1CCC(=O)N(C2CC2)C1)N1CCN(c2ccccc2Cl)CC1 (stereo unspecified)	6.2%	i	5.6%	10.5%	i	4.2%
Cc1ccc(S(=O)(=O)C2(C(=O)Nc3ccc(Cl)c(C(F)(F)F)c3)CC2)cc1	16.4µM*	i	?	/	i	/
COc1ccc(CC2(CO)CCN(Cc3cccc4nccnc34)CC2)cc1	-28.2%	i	2.5%	0.5%	i	12.8%
Cc1ccc(Cn2c(=O)n(CC3CCC(C(=O)N4CCC(C)CC4)CC3)c(=O)c3sccc32)cc1 (stereo unspecified)	?	i	?	/	i	/
COc1ccc(CCNC(=O)c2ccc3c(Cl)c4c(nc3c2)CCCC4)c(OC)c1	18.4µM*	?	16.4µM*	/	i	/
N#CCC1c2ccccc2CCN1C(=O)Nc1ccc(C(F)(F)F)cc1 (stereo unspecified)	?	i	?	?	i	?
CC1=C(C(=O)N(C(C)C)C(C)C)CC(CC(=O)NC(c2ccccc2)c2ccccc2)C(=O)N1CCC1=CCCCC1 (stereo unspecified)	18.4µM*	?	25.9µM*	?	?	?
CCOC(=O)C1CCN(C(=O)c2ccc3c(=O)n4nc(Nc5ccccc5)sc4nc3c2)CC1	14.6µM*	i	20.6µM*	-5.1%	i	-8.8%
Cc1ccc(-c2n[nH]c(=S)n2C)cc1Cl	?	4.11µM*	-12.9%	11.3%	2.91µM*	19.8%
CC(Nc1nc(-c2ccncc2)nc2ccccc12)c1ccccc1 (stereo unspecified)	18.4µM*	i	18.4µM*	-19.6%	i	-15.4%
Cc1ccc(C(=O)N2CCC3CC2c2cc(-c4ccc5c(c4)OCO5)ccc23)cc1 (stereo unspecified)	13µM*	i	16.4µM*	-16.2%	i	-11.9%
COC(=O)c1ccc(NC(=O)CSc2nc(=O)n(Cc3ccco3)c3c2CCC3)cc1	?	i	-28.2%	/	i	/
CCCc1nc2ccc(Br)cn2c1Cc1ccccc1OC	0.82µM*	?	1.46µM*	?	i	?
CCCC1=C(C(=O)OCC)C(c2ccc(F)cc2)n2ncnc2N1 (stereo unspecified)	?	i	?	5.2%	i	2.5%
COc1ccc2c(CNCCc3ccc(SC)cc3)c(C(=O)O)n(Cc3ccc(F)cc3)c2c1	11.6µM*	?	16.4µM*	/	i	/
CCN(CC)c1ncnc2c1ncn2[C@H]1CN(Cc2cc(OC)c(OC)c(OC)c2)C[C@@H](CO)O1	-29.0%	i	-15.8%	15.8%	i	10.0%
Cc1cc2nc(-c3cccc(Cl)c3)c(CC(C)(C)C)n2c(C)c1Br	?	i	?	?	i	-29.2%
c1ccc(Nc2nc(-c3ccncc3)nc3ccccc23)cc1	-19.1%	i	-2.3%	-5.1%	i	12.8%
O=C(CC1SC(N2CCCC2)=NC1=O)Nc1ccc(C(=O)NCc2ccc(F)cc2)cc1 (stereo unspecified)	-11.3%	i	31.3%	3.9%	i	5.6%
CCCCNC(=O)C(NC(=O)Cc1cc(C(F)(F)F)cc(C(F)(F)F)c1)C(=O)c1ccccc1 (stereo unspecified)	?	i	29.1µM*	1.5%	i	8.9%
